In PubChem BioAssay (EPA / NIEHS):
Values joined by “and” are separate entries in the source; they are usually repeats but may differ in a detail not shown here. Equal values may be shown once. More than one record can exist for a structure, and the calls need not agree. Active and inactive are the calls of the source. Rule for the calls: active = hit-call score of the fitted dose curve at least 0.9, where 1 is the maximum; inactive = score below 0.9.

Key:
[1] = read-out: Monocyte Chemoattractant Protein-1 (MCP1), CCL2 (gene 6347); assay: BSK_4H_MCP1: BioMAP Diversity Plus: 4H Assay for Monocyte Chemoattractant Protein-1 (MCP1) Biomarker Activity (AID 2283018); conditions: primary human endothelial cells (HUVEC); actives raise or lower the signal
Method in brief: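 ELISA of MCP-1 (CCL2) 24 h after chemical dosing of HUVEC in the BioMAP 4H system. Gain or loss versus DMSO fitted; parallel SRB staining (560 nm) tracked overt cytotoxicity.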

[2] = read-out: Interleukin-8 (IL8), CXCL8 (gene 3576); assay: BSK_3C_IL8: BioMAP Diversity Plus: 3C Assay for Interleukin-8 (IL8) Biomarker Activity (AID 2283020); conditions: primary human endothelial cells (HUVEC); actives raise or lower the signal
Method in brief: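 IL-8 was measured by ELISA in HUVEC cultures 24 h after chemical dosing, with gain or loss of signal fitted relative to DMSO. Parallel SRB total-protein staining tracked overt cytotoxicity.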

[3] = BSK_3C_SRB: Viability Assessment in the BioMAP Diversity Plus: 3C Assay (AID 2283023); conditions: primary human endothelial cells (HUVEC);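 note: fitted both ways against DMSO so a hit may be signal rise or drop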
Method in brief: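 Cells were dosed with chemical, cultured 24 h, fixed with 10% TCA, stained with 0.1% SRB and read at 560 nm. Human umbilical vein endothelium was used; DMSO served as negative control and baseline.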

[4] = read-out: Pselectin, SELP (gene 6403); assay: BSK_4H_Pselectin: BioMAP Diversity Plus: 4H Assay for Pselectin Biomarker Activity (AID 2283026); conditions: primary human endothelial cells (HUVEC); actives raise or lower the signal
Method in brief: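 ELISA of surface P-selectin on HUVEC, 24 h after dosing, with parallel SRB staining (0.1% after 10% TCA fixation, 560 nm) for overt cytotoxicity. Activity fitted in both directions relative to DMSO.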

[5] = BSK_4H_SRB: Viability Assessment in the BioMAP Diversity Plus: 4H Assay (AID 2283027); conditions: primary human endothelial cells (HUVEC);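 note: cells exposed to compound for 24 h before staining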;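 for AC50: curves fitted both ways versus DMSO so AC50 may be loss or gain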
Method in brief: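 Cytotoxicity read-out in primary human endothelial cells: after 24 h compound exposure, cells were TCA-fixed (10%), stained with 0.1% SRB and absorbance taken at 560 nm. Values fitted in both directions relative to DMSO.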

[6] = read-out: Urokinase-type plasminogen activator receptor (uPAR), PLAUR (gene 5329); assay: BSK_4H_uPAR: BioMAP Diversity Plus: 4H Assay for Urokinase-type plasminogen activator receptor (uPAR) Biomarker Activity (AID 2283030); conditions: primary human endothelial cells (HUVEC); actives raise or lower the signal
Method in brief: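 Chemicals are dosed onto human vascular endothelial primary cells (umbilical vein). After 24 h, uPAR is read by ELISA. Gain or loss of signal is fitted relative to DMSO.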

[7] = read-out: Monokine induced gamma interferon (MIG), CXCL9 (gene 4283); assay: BSK_BE3C_MIG: BioMAP Diversity Plus: BE3C Assay for Monokine induced gamma interferon (MIG) Biomarker Activity (AID 2283035); conditions: primary human bronchial epithelial cells; actives raise or lower the signal
Method in brief: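 ELISA quantified MIG after 24 h exposure of primary bronchial epithelial cultures, analysed in both directions relative to DMSO. Cytotoxicity tracked in parallel cultures by sulforhodamine B staining.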

[8] = read-out: Plasminogen activator inhibitor-1 (PAI1), SERPINE1 (gene 5054); assay: BSK_BE3C_PAI1: BioMAP Diversity Plus: BE3C Assay for Plasminogen activator inhibitor-1 (PAI1) Biomarker Activity (AID 2283037); conditions: primary human bronchial epithelial cells; actives raise or lower the signal
Method in brief: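 PAI-1 was measured by ELISA in human primary bronchial epithelial cultures 24 h after chemical dosing, with cytotoxicity checked by SRB total-protein staining in parallel cultures. Activity was fitted in both directions relative to DMSO.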

[9] = read-out: Macrophage colony-stimulating factor (MCSF), CSF1 (gene 1435); assay: BSK_CASM3C_MCSF: BioMAP Diversity Plus: CASM3C Assay for Macrophage colony-stimulating factor (MCSF) Biomarker Activity (AID 2283044); conditions: primary human coronary artery smooth muscle cells; actives raise or lower the signal;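 note: M-CSF protein amount quantified by ELISA after 24 h exposure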
[10] = read-out: Low-density lipoprotein receptor (LDLR), LDLR (gene 3949); assay: BSK_CASM3C_LDLR: BioMAP Diversity Plus: CASM3C Assay for Low-density lipoprotein receptor (LDLR) Biomarker Activity (AID 2283045); conditions: primary human coronary artery smooth muscle cells; actives raise or lower the signal;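 note: LDLR protein level on the cell surface quantified by ELISA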
[11] = read-out: serum amyloid A (SAA), SAA1 (gene 6288); assay: BSK_CASM3C_SAA: BioMAP Diversity Plus: CASM3C Assay for serum amyloid A (SAA) Biomarker Activity (AID 2283049); conditions: primary human coronary artery smooth muscle cells; actives raise or lower the signal;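 note: SAA protein level quantified by ELISA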
[12] = BSK_CASM3C_SRB: Viability Assessment in the BioMAP Diversity Plus: CASM3C Assay (AID 2283050); conditions: primary human coronary artery smooth muscle cells
[13] = read-out: Thrombomodulin, THBD (gene 7056); assay: BSK_CASM3C_Thrombomodulin: BioMAP Diversity Plus: CASM3C Assay for Thrombomodulin Biomarker Activity (AID 2283051); conditions: primary human coronary artery smooth muscle cells; actives raise or lower the signal;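 note: thrombomodulin protein level measured by ELISA 24 h after dosing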
[14] = read-out: Collagen III, COL3A1 (gene 1281); assay: BSK_hDFCGF_CollagenIII: BioMAP Diversity Plus: hDFCGF Assay for Collagen III Biomarker Activity (AID 2283056); conditions: primary human foreskin fibroblasts; actives raise or lower the signal
Method in brief: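 Cells: human foreskin fibroblasts, primary. Dosing followed by 24 h incubation, then ELISA for collagen III. Both increases and decreases scored relative to DMSO.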

[15] = read-out: Macrophage colony-stimulating factor (MCSF), CSF1 (gene 1435); assay: BSK_hDFCGF_MCSF: BioMAP Diversity Plus: hDFCGF Assay for Macrophage colony-stimulating factor (MCSF) Biomarker Activity (AID 2283060); conditions: primary human foreskin fibroblasts; actives raise or lower the signal
Method in brief: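 M-CSF levels, determined by ELISA, are taken at 24 h after dosing human skin fibroblasts. Responses in either direction are fitted with DMSO serving as the baseline.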

[16] = read-out: Interleukin-1 alpha (IL1a), IL1A (gene 3552); assay: BSK_KF3CT_IL1a: BioMAP Diversity Plus: KF3CT Assay for Interleukin-1 alpha (IL1a) Biomarker Activity (AID 2283070); conditions: primary human keratinocytes with fibroblasts; actives raise or lower the signal
Method in brief: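 IL-1a was detected by ELISA 24 h after chemical treatment of a co-culture of human skin keratinocytes and foreskin fibroblasts. Gain or loss of signal was fitted against the DMSO baseline.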

[17] = read-out: C-C motif chemokine 2 (Homo sapiens) (UniProt P13500); assay: BSK_KF3CT_MCP1: BioMAP Diversity Plus: KF3CT Assay for Monocyte Chemoattractant Protein 1 (MCP1/CCL2) Biomarker Activity (AID 2283073); conditions: primary human keratinocytes with fibroblasts; actives raise or lower the signal
Method in brief: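 Keratinocytes and foreskin fibroblasts were co-cultured, dosed with chemical, and sampled 24 h later. MCP-1 was quantified by ELISA, and the endpoint was analyzed with bidirectional fitting using DMSO as negative control.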

[18] = read-out: Matrix Metallopeptidase 9 (MMP9), MMP9 (gene 4318); assay: BSK_KF3CT_MMP9: BioMAP Diversity Plus: KF3CT Assay for Matrix Metallopeptidase 9 (MMP9) Biomarker Activity (AID 2283074); conditions: primary human keratinocytes with fibroblasts; actives raise or lower the signal;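 for AC50: MMP9 protein level quantified by ELISA in the co-culture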
Method in brief: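 MMP-9 quantified by ELISA after 24 h chemical treatment of primary human skin keratinocyte/fibroblast co-cultures; gain or loss fitted against DMSO, with parallel SRB staining (0.1% SRB, 560 nm) for overt cytotoxicity.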

[19] = read-out: E-selectin (Homo sapiens) (UniProt P16581); assay: BSK_LPS_Eselectin: BioMAP Diversity Plus: LPS Assay for Eselectin Biomarker Activity (AID 2283077); conditions: primary human HUVEC with PBMC; actives raise or lower the signal
Method in brief: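 Signal of E-selectin, detected by ELISA, served as the endpoint; cells were umbilical vein endothelium with PBMC, read 24 h after treatment. DMSO defined baseline, and both increases and decreases were fitted.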

[20] = read-out: Interleukin-8 (IL8), CXCL8 (gene 3576); assay: BSK_LPS_IL8: BioMAP Diversity Plus: LPS Assay for Interleukin-8 (IL8) Biomarker Activity (AID 2283078); conditions: primary human HUVEC with PBMC; actives raise or lower the signal
Method in brief: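 Endothelial cells and PBMC from human donors are co-cultured, treated with chemicals and LPS, then assayed for IL-8 by ELISA after 24 h. Parallel SRB staining (0.1% SRB after 10% TCA fixation, 560 nm) flags cytotoxicity.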

Measured: AC50

E-selectin (Homo sapiens), sequence (P16581 whole entry, looked up): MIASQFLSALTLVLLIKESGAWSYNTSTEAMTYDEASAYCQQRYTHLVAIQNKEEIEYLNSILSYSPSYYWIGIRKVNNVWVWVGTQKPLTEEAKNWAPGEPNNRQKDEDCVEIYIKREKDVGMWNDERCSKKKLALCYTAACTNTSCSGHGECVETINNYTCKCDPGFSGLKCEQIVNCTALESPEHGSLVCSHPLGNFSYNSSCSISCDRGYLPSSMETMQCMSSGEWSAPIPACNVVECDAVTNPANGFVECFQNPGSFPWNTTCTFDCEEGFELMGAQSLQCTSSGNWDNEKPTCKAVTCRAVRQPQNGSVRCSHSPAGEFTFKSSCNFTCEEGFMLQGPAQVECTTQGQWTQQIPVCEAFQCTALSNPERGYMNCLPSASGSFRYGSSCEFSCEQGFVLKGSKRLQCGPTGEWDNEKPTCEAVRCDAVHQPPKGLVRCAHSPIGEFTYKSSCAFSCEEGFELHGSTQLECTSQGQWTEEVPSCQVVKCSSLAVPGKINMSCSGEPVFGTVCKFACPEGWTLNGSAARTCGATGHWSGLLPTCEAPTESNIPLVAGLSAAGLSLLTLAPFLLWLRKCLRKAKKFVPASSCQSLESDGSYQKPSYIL

CC(C)CCCCCCCOC(=O)c1ccccc1C(=O)OCCCCCCCC(C)C
inactive: all assays above

CCC(C)c1cc([N+](=O)[O-])cc([N+](=O)[O-])c1OC(=O)C=C(C)C (configuration not stated)
inactive: [13]
active: [1] 5.34 µM | [2] 0.00641 µM | [3] 12.9 µM | [4] 7.89 µM | [5] 20 µM | [6] 5.79 µM | [7] 35.1 µM | [8] 11 µM | [9] 30.7 µM | [10] 31.2 µM | [11] 20 µM | [12] 30.3 µM | [14] 5.31 µM | [15] 6.13 µM | [16] 22.8 µM | [17] 36.7 µM | [18] 14.8 µM | [19] 13.3 µM | [20] 20 µM

CC(C)(C)C(O)C(Oc1ccc(-c2ccccc2)cc1)n1cncn1 (configuration not stated)
inactive: [2] | [7] | [13] | [15] | [17] | [19] | [20]
active: [1] 31.8 µM | [3] 31.7 µM | [4] 29.7 µM | [5] 31.6 µM | [6] 31.8 µM | [8] 5.39 µM | [9] 20 µM | [10] 20 µM | [11] 20 µM | [12] 30.5 µM | [14] 24.9 µM | [16] 33 µM | [18] 28 µM

CCc1cc(C)cc(CC)c1-c1c(OC(=O)C(C)(C)C)n2n(c1=O)CCOCC2
active: [2] 0.0209 µM | [8] 6.89 µM | [9] 0.975 µM | [10] 2.79 µM | [11] 0.0822 µM | [20] 0.016 µM
inactive: all other assays above

Nc1ccc(-c2ccc(N)c(N)c2)cc1N
active: [1] 20 µM | [4] 24.9 µM | [8] 11.1 µM | [9] 8.36 µM | [14] 20 µM | [15] 16.1 µM | [16] 15.8 µM | [18] 16.1 µM
inactive: all other assays above

O=C1C(Cl)=C(Cl)C(=O)C(Cl)=C1Cl
inactive: [10] | [13]
active: [1] 12.3 µM | [2] 20 µM | [3] 4.97 µM | [4] 12.8 µM | [5] 11.9 µM | [6] 31.9 µM | [7] 35.6 µM | [8] 20 µM | [9] 20 µM | [11] 20 µM | [12] 20 µM | [14] 20 µM | [15] 20 µM | [16] 20.1 µM | [17] 10.1 µM | [18] 13.5 µM | [19] 30.2 µM | [20] 29 µM

CC(C)(C)C(=O)CCl
active: [9] 0.65 µM
not listed: [20]
inactive: all other assays above

O=C1C=CC(=O)C=C1
inactive: [1] | [2] | [3] | [4] | [5] | [6] | [7] | [9] | [10] | [11] | [12] | [20]
active: [1] 33.4 µM | [2] 32.9 µM | [3] 28 µM | [4] 14.1 µM | [5] 28.7 µM | [8] 1.68 µM and 14.6 µM | [9] 12.1 µM | [12] 4.88 µM | [13] 8.44 µM and 20 µM | [14] 20 µM | [15] 16 µM and 13.5 µM | [16] 30.3 µM and 26.4 µM | [17] 27.7 µM and 16.1 µM | [18] 20 µM and 11.6 µM | [19] 26.4 µM and 30.4 µM | [20] 23.6 µM

O=S(=O)(c1ccccc1)c1ccccc1
inactive: all assays above

COCC(=O)N(c1c(C)cccc1C)N1CCOC1=O
inactive: all assays above

O=C(CCl)c1ccccc1
active: [1] 5.41 µM | [2] 10.9 µM | [3] 20 µM | [4] 3.29 µM | [5] 14.3 µM | [6] 9.98 µM | [7] 36.5 µM | [9] 12.9 µM | [10] 33 µM | [11] 14.6 µM | [12] 12.2 µM | [14] 4.85 µM | [15] 5.84 µM | [16] 28.4 µM | [17] 32 µM | [18] 18 µM | [19] 6.13 µM | [20] 7.85 µM
inactive: [8] | [13]
